Assay outcomes deposited in PubChem BioAssay by National Center for Advancing Translational Sciences (NCATS).
Shown are actives, neighbours in structure and some others; about 2% of the full set was active somewhere.
FUS suppressor: FUS proteinopathy suppression in yeast; S. cerevisiae FUS-expressing, growth rescue, OD600, 24 h; Potency, µM (titrated, usually from 76.6 µM), hits mostly activators; 390,000 tested, 0.24% active;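 further: potency means the concentration at half of the fitted maximal effect; plate controls were DMSO vehicle for no effect and reference control for full effect; nearly all actives have a fitted effect of over 55% in size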
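Read-out: OD at 600 nm after 24hr at 30C, reporting rescue of FUS-induced yeast toxicity. Cells at OD 0.005 in galactose (2%) minimal medium; compounds tested in a dilution series; CP55940 titration from 92uM final as control.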
aSyn rescue: rescues yeast growth from alpha-synuclein toxicity | Yeast expressing alpha-synuclein, growth rescue, BacTiter-Glo, 24 h | Potency, µM (titrated, usually from 46.1 µM), inactives show at the highest dose growth rescue (activation), most hits filed as activators | 370,000 tested, 0.14% active | AID 652106; further: potency means the concentration at half of the fitted maximal effect; % of control where 0% means no effect; nearly all actives have a fitted effect of over 65% in size
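Screening used galactose-induced yeast with toxic alpha-synuclein levels, exposed to compound for 24 hr at 30 deg C. Cell growth, read with BacTiter-Glo luminescence, gave the measured signal.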
LDHA inh: blocks human lactate dehydrogenase A | P00338 | purified LDHA, NADH/diaphorase-resazurin fluorescence; active compounds read low | activity change, % (values are at about 110 or 230 µM) | 480,000 tested, 0.15% active; in the data active means activity change below about -30%; inconclusive means mostly about -25% to -30%;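 further: plate controls were DMSO wells for no effect and wells without enzyme for full effect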
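Resorufin fluorescence (ex540/em590), read at 0 and 20 min after diaphorase/resazurin addition, reports the NADH left after a 5 min room-temperature reaction of 2 nM human LDH5 with 0.06 mM NADH and 0.2 mM pyruvate.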
Abeta yeast res: restores growth of yeast expressing A-beta42 peptide; yeast expressing A-beta42, growth rescue, OD600, 48 h; response scale: 0% DMSO, 100% iron-clioquinol control; AID 1347071; Potency, µM (series often up to 46.1 µM), most hits filed as activators; 410,000 tested, 0.063% active; further: potency means the concentration at half of the fitted maximal effect; nearly all actives have a fitted effect of over 55% in size
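Yeast A-beta toxicity model in growth medium with pinned compounds, 48 h at 30 C; growth read as absorbance at 600 nm. Normalized to FeCl3/clioquinol equimolar mix (positive) and DMSO (negative).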
TDP43 rescue: inhibitors of TDP-43 toxicity in yeast; 410,000 tested, 1.8% active; Potency, µM (titrated, usually from 46.1 µM), for inactives: at the highest dose growth rescue (activation), usual class: activators; AID 652104; TDP-43 expressing yeast growth rescue, BacTiter-Glo, 24 h; further: potency means the concentration at half of the fitted maximal effect; % of control where 0% means no effect; nearly all actives have a fitted effect of over 50% in size
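Yeast expressing TDP-43 (pregrown in raffinose, seeded at OD600=0.02 in galactose medium) exposed to compounds 24 hr at 30 deg C. Growth read by BacTiter-Glo luminescence; rescue of toxicity appears as increased signal.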
IDH1 R132H inh: inhibitors of human mutant IDH1 R132H; O75874; IDH1-R132H enzyme, NADPH consumption, diaphorase/resazurin fluorescence; Potency, µM (series often up to 76.6 µM), for the others: at the top dose activity change, negative = inhibition, actives largely listed as inhibitors; 390,000 tested, 0.093% active; further: potency means the concentration at half of the fitted maximal effect; on the % scale 0 is the no-effect control and ±100 the full control effect; nearly all actives have a fitted effect of over 65% in size
Target sequence (O75874 whole entry R132H, stated change not applied): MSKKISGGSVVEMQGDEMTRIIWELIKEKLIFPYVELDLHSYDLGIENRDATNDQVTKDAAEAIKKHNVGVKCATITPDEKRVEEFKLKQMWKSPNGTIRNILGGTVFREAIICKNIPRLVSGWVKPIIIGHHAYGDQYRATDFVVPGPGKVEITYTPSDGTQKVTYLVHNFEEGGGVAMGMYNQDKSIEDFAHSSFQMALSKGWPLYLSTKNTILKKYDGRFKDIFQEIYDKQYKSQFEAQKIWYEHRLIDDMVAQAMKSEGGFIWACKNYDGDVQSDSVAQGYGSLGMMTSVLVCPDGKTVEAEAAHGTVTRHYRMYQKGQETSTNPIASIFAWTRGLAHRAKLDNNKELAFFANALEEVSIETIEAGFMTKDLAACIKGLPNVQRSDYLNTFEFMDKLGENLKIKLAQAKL
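IDH1-R132H (0.5 ug/mL dispensed) in pH 7.5 Tris buffer was preincubated 30 min with compound, then given a substrate mix of 0.016 mM NADPH and 2 mM alpha-KG for 80 min at room temperature; remaining NADPH was read by diaphorase/resazurin fluorescence.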
Resorufin autofl: counter-screen for mutant IDH1 inhibitors: fluorescence interference | shares compounds with IDH1 R132H inh | Resorufin detection reagent fluorescence interference, cell-free | inhibition of signal, % at 51.2 µM | 750 tested, under 10 active;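 further: 0% = wells with normal resorufin and full inhibition = wells lacking resorufin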
IDH1 WT: selectivity of mutant IDH1 inhibitors: human wild-type IDH1. WT IDH1 enzyme, NADPH diaphorase/resazurin fluorescence. shares compounds with IDH1 R132H inh. Potency, µM (titrated, usually from 115 µM), for the others: at the top dose activity change, negative = inhibition, most hits filed as inhibitors. 750 tested, 9% active;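 further: potency means the concentration at half of the fitted maximal effect; 0% = full WT IDH1 enzyme control and full inhibition = no enzyme wells; nearly all actives have a fitted effect of over 55% in size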
Target sequence (O75874 whole entry, looked up): as the sequence (O75874 whole entry R132H, stated change not applied) above, with H132R counted along it
mIDH1 confirm: confirmation of human mutant IDH1 inhibitors. IDH1 R132H enzyme, NADPH diaphorase/resazurin fluorescence. AID 624002. 750 tested, 83% active. Potency, µM (titrated, usually from 76.6 µM), without a hit: at the highest dose activity change, negative = inhibition, most hits filed as inhibitors. shares compounds with IDH1 R132H inh; further: potency means the concentration at half of the fitted maximal effect; nearly all actives have a fitted effect of over 50% in size
Starred values were filed as active, the others as inactive; i = inactive; ? = inconclusive; . = no result given. Unless noted, the call rests on the fitted dose curve; in most records, active means well fitted curve in the direction sought with a large enough effect; inconclusive means small, poorly fitted or top-dose-only effect, or another doubt; inactive means no such curve, though single readings can be large; an effect the other way counts as inactive or inconclusive.

SMILES	FUS suppressor	aSyn rescue	LDHA inh	Abeta yeast res	TDP43 rescue	IDH1 R132H inh	Resorufin autofl	IDH1 WT	mIDH1 confirm
CC(C)(C)c1c(Cl)c(O)c(-c2ccccc2)c(=O)n1-c1ccccc1	i	-2.2%	-8.6	i	-21.0%	46.5µM*	-3.0	?	?
O=C(COc1ccccc1/C=C\c1[nH]c(=O)[nH]c(=O)c1[N+](=O)[O-])Nc1ccccc1	i	-3.4%	-7.5	i	-5.6%	41.4µM*	-1.0	?	39.8µM*
COc1ccc(C)cc1NC(=O)Nc1ccccc1	i	-0.6%	0.8	i	-3.1%	1.0%	.	.	.
COc1cc2c(c3oc(-c4ccccc4)cc(=O)c13)C=CC(C)(C)O2	?	9.2%	0.8	i	?	39.8µM*	-11.5	28.2µM*	22.4µM*
COc1c(OC(C)=O)ccc(/C=C/c2ccc3ccccc3n2)c1[N+](=O)[O-]	i	-22.9%	-1.2	i	-46.7%	?	-14.9	2.2%	31.6µM*
COc1ccc(N(C(=O)/C=C/C(=O)Nc2cc(C)on2)C(C(=O)NC2CCCC2)c2ccccc2C)cc1 (stereo not given)	?	0.6%	1.9	i	6.6%	?	-11.5	6.1%	35.5µM*
COc1ccc(-c2sc(Nc3ccc(F)c(F)c3F)nc2CCC(=O)NN)cc1	i	-2.1%	-1.5	i	2.4%	29.3µM*	-9.4	-21.1%	28.2µM*
CCOc1ccc(NC(=O)c2c[nH]n3c(=O)cc(C4CCN(C(=O)OC(C)(C)C)CC4)nc23)cc1	i	-0.4%	-12.8	i	16.5%	52.1µM*	-12.6	50.1µM*	25.1µM*
CCN(c1ccc(-c2csc(Cc3ccccc3)n2)cc1)S(C)(=O)=O	.	.	5.7	.	.	.	.	.	.
COc1ccccc1C1CC(c2ccc(Br)cc2)=NN1C(=O)c1cccnc1 (stereo not given)	i	6.8%	0.0	i	?	46.5µM*	0.3	-4.9%	22.4µM*
COc1ccc(N(C(=O)c2cnccn2)C(C(=O)NC2CCCCC2)c2ccccc2)cc1 (stereo not given)	?	-0.1%	1.3	i	-8.4%	?	-8.4	3.5%	35.5µM*
CC1(C)CC(=O)C2=C(C1)N1C(=C(C#N)C2c2ccccc2Cl)N=C(N)c2ccccc21 (stereo not given)	?	2.0%	-1.7	i	5.3%	?	-0.6	3.2%	15.8µM*
Cc1cc(=O)oc2c(C)c(OCc3nc(-c4ccc(Cl)cc4)no3)ccc12	.	.	-8.3	.	.	.	.	.	.
Cc1noc(C)c1S(=O)(=O)Nc1ccc2c(c1)C(=O)N([C@H](C)CO)C[C@H](C)[C@H](CN(C)S(=O)(=O)c1ccc(Cl)cc1)OCCCC[C@@H](C)O2	?	1.8%	-6.8	i	20.4%	.	.	.	.
CC(C)Nc1nc(-c2ccc3c(c2)CCCN3S(C)(=O)=O)cs1	.	.	4.3	.	.	.	.	.	.
Cn1c2ccccc2c(=O)c2c(=O)n(C3CCCCC3)c(-c3ccco3)nc21	.	15.6%	-16.8	i	11.9%	26.1µM*	-11.0	23.9%	22.4µM*
COc1ccc(-c2oc3cc(OC(C)=O)cc(OC(C)=O)c3c(=O)c2OC)cc1	i	-42.0%	2.8	i	-82.3%	?	-2.9	-3.9%	28.2µM*
Nc1nc2c(s1)C(c1ccc(F)c(F)c1)CC(=O)N2 (stereo not given)	.	.	78.5	.	.	.	.	.	.
COc1cc([C@@H]2c3cc4c(cc3[C@@H](O)[C@H]3COC(=O)[C@H]23)OCO4)cc(OC)c1O[Si](C)(C)C(C)(C)C	i	2.3%	5.2	?	-5.7%	28.2µM*	-0.3	?	?
O=C(Nc1cccnc1-n1cccn1)c1cccc(NC(=O)c2cccs2)c1	.	.	-4.3	.	.	.	.	.	.
O=C(N/N=C/c1ccc(O)cc1)c1cc[n+](Cc2ccccc2)cc1	i	-13.0%	5.2	i	6.9%	6.4%	.	.	.
CCc1ccc(CNC(=O)CN2C(=O)c3cccnc3Oc3ccc(Cl)cc32)cc1	?	.	-32.5*	i	13.6%	?	-3.5	0.9%	-11.2%
Cc1c(/C=N/NC(=O)c2cc(=O)[nH]c(=O)[nH]2)c2ccccn2c1C(=O)c1ccccc1	i	-0.8%	0.9	i	-20.8%	?	-2.0	?	14.1µM*
CC(=O)NCC1COc2ccccc2O1 (stereo not given)	i	4.1%	-3.6	i	18.2%	1.6%	.	.	.
c1ccc(OCCn2c(COc3ccccc3)nc3ccccc32)cc1	i	.	-5.0	i	33.7%	-15.8%	.	.	.
SMILES	FUS suppressor	aSyn rescue	LDHA inh	Abeta yeast res	TDP43 rescue	IDH1 R132H inh	Resorufin autofl	IDH1 WT	mIDH1 confirm
Cc1ccc(S(=O)(=O)NCC(=O)O)cc1C	.	.	9.6	.	.	.	.	.	.
Cn1c(=O)c2c(nc(Sc3ccccc3N)n2Cc2ccc(F)cc2)n(C)c1=O	.	.	6.7	.	.	.	.	.	.
CCn1c2ccccc2c2cc(C3C(C#N)=C(N)Oc4n[nH]c(COC)c43)ccc21 (stereo not given)	i	0.5%	6.6	i	-3.1%	52.1µM*	4.5	-4.1%	20µM*
COc1ccc(N2CCN(c3cnc4ccccc4n3)CC2)cc1	i	0.3%	1.6	i	17.9%	24.0%	.	.	.
COC(=O)C1=C(C)N(Cc2ccccc2)C(=S)N[C@H]1c1cccc(C(F)(F)F)c1	i	16.8%	2.5	i	0.0%	-9.1%	.	.	.
COC(=O)[C@@]12CCCCN1[C@H](c1ccc(-c3ccc4c(c3)OCO4)c(OC)c1)[C@@H]1C(=O)N(C)C(=O)[C@@H]12	11.2µM*	14.8%	-0.7	i	12.6µM*	?	10.0	2.6%	11.2µM*
Cc1cc(C(C)(C)C)cc(S(=O)(=O)Nc2ccc(O)c(C(=O)O)c2)c1C	i	-0.9%	1.3	i	-13.5%	?	-0.5	0.7%	28.2µM*
CN(C(=O)CSc1nc(-c2ccc(C(C)(C)C)cc2)c(C#N)c(=O)[nH]1)C1CCCCC1	i	4.9%	-1.6	i	18.2%	?	0.1	?	44.7µM*
O=C(/C=C/c1cccc2c1OCCCO2)c1cccnc1	.	.	5.8	.	.	.	.	.	.
